Results published in PubChem BioAssay AID1159580 (chemical genetic matrix, 2015).
Several values for one entry are separate records, joined by “and”; a condition that tells them apart may be missing. Equal values may be shown once. Screen size: about 5,500 compounds; about 2,000 (36%) were called active. Roughly 18% stayed inconclusive and do not appear here. Cut-off read from the data, not from the text of the source: active = normalized growth mostly below about 0.91 (no sharp cut-off); inconclusive = no clear call, values can overlap the other calls; inactive = mostly above about 0.92. The list shows a part of the results.

Experiment: chemical genetic growth profiling, strain panel (AID 1159580);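 note: tested at 20 µM; growth read once vehicle control cultures reached saturation at 30 °C; 1 = growth at the plate median or of vehicle wells; lower values mean less growth of the strain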
Details: S. cerevisiae deletion strains, growth OD

Measured: normalized growth

NCCc1ccc(O)c(O)c1
inactive: locus YAL013W, strain DEP1, hits give low values 1 and 0.968 | locus YAL021C, strain ccr4, hits give low values 1.01 | locus YAL026C, strain drs2, hits give low values 1 | locus YAL030W, strain snc1, hits give low values 1.01 | locus YAL040C, strain CLN3, hits give low values 0.983 | locus YBL061C, strain skt5, hits give low values 0.998 | locus YBR009C, strain hhf1, hits give low values 0.978 | locus YBR021W, strain FUR4, hits give low values 0.999 | locus YBR023C, strain chs3, hits give low values 1 | locus YBR171W, strain sec66, hits give low values 0.997 | locus YBR229C, strain ROT2, hits give low values 1 | locus YBR231C, strain swc5, hits give low values 0.997 | locus YBR279W, strain paf1, hits give low values 1 | locus YCL011C, strain gbp2, hits give low values 0.981 | locus YCL016C, strain dcc1, hits give low values 0.991 | locus YCL029C, strain bik1, hits give low values 0.965 | locus YCL061C, strain MRC1 (second series), hits give low values 0.997 | locus YCL061C, strain MRC1, hits give low values 0.987 | locus YCL069W, strain vba3, hits give low values 0.981 | locus YCR088W, strain abp1, hits give low values 0.995 | locus YDL005C, strain med2, hits give low values 1 | locus YDL035C, strain GPR1, hits give low values 1.01 | locus YDL040C, strain nat1, hits give low values 1.01 | locus YDL074C, strain BRE1, hits give low values 0.978 | locus YDL101C, strain DUN1, hits give low values 0.988 | locus YDL134C, strain PPH21, hits give low values 1.04 | locus YDL185W, strain tfp1, hits give low values 0.979 | locus YDL192W, strain arf1, hits give low values 0.995 | locus YDR001C, strain nth1, hits give low values 1 | locus YDR069C, strain doa4, hits give low values 0.999 | locus YDR101C, strain arx1, hits give low values 1.01 | locus YDR137W, strain rgp1, hits give low values 1.03 | locus YDR150W, strain NUM1, hits give low values 0.992 | locus YDR159W, strain sac3, hits give low values 1.03 | locus YDR162C, strain NBP2, hits give low values 1 | locus YDR195W, strain ref2 1.01 | locus YDR297W, strain sur2, hits give low values 1 | locus YDR318W, strain mcm21, hits give low values 0.988 | locus YDR334W, strain swr1, hits give low values 0.996 | locus YDR335W, strain msn5, hits give low values 1.01 | locus YDR363W, strain ESC2, hits give low values 0.998 | locus YDR388W, hits give low values 1 | locus YDR392W, strain spt3, hits give low values 0.993 | locus YDR502C, strain sam2, hits give low values 0.998 | locus YEL003W, strain gim4, hits give low values 0.977 | locus YEL037C, strain rad23, hits give low values 1 | locus YEL061C, strain CIN8 (second series), hits give low values 1.02 | locus YEL061C, strain CIN8, hits give low values 0.997 | locus YER002W, strain NOP16, hits give low values 1.01 | locus YER015W, strain faa2, hits give low values 1.02 | locus YER016W, strain bim1, hits give low values 1 | locus YER110C, hits give low values 0.984 | locus YER111C, strain swi4, hits give low values 0.993 | locus YER155C, strain BEM2 (second series), hits give low values 1 | locus YER155C, strain BEM2, hits give low values 1 | locus YER167W, strain BCK2, hits give low values 0.995 | locus YFR010W, strain ubp6, hits give low values 0.984 | locus YGL078C, strain dbp3, hits give low values 1 | locus YGL086W, strain mad1, hits give low values 0.998 | locus YGL167C, strain pmr1, hits give low values 1.02 | locus YGL173C, strain kem1, hits give low values 0.98 | locus YGL227W, strain vid30, hits give low values 1 | locus YGL240W, strain doc1, hits give low values 1.01 | locus YGL248W, strain PDE1, hits give low values 0.961 | locus YGL253W, strain hxk2, hits give low values 0.989 | locus YGR135W, strain pre9, hits give low values 0.95 | locus YGR229C, strain SMI1, hits give low values 1.02 | locus YGR252W, strain gcn5, hits give low values 1.01 | locus YHR013C, strain ard1, hits give low values 0.993 | locus YHR027C, strain rpn1, hits give low values 1 | locus YHR030C, strain SLT2, hits give low values 1 and 1.04 and 1.03 | locus YHR079C, strain IRE1 (second series), hits give low values 0.994 | locus YHR079C, strain IRE1, hits give low values 1.03 and 1.04 | locus YHR094C, strain hxt1, hits give low values 0.996 | locus YHR129C, strain ARP1, hits give low values 1.01 | locus YHR142W, strain chs7, hits give low values 1 | locus YHR200W, strain rpn10, hits give low values 0.994 | locus YIL066C, strain RNR3, hits give low values 0.987 | locus YIL073C, strain SPO22, hits give low values 0.891 | locus YIL125W, strain kgd1, hits give low values 1 | locus YIR030C, strain dcg1, hits give low values 0.982 | locus YJL092W, strain hpr5, hits give low values 1.01 | locus YJL095W, strain BCK1 (second series), hits give low values 1.01 | locus YJL095W, strain BCK1, hits give low values 0.972 and 1.03 | locus YJL115W, strain asf1, hits give low values 1.01 | locus YJL129C, strain trk1, hits give low values 0.998 | locus YJL134W, strain LCB3, hits give low values 1 | locus YJL154C, strain vps35, hits give low values 1.01 | locus YJL164C, strain tpk1, hits give low values 1.01 | locus YJL166W, strain qcr8, hits give low values 1 | locus YJL168C, strain set2, hits give low values 1.01
